High-throughput results from PubChem.
RECQ1 inh-1: inhibitors of human RECQ1 DNA helicase; Potency, µM (top dose mostly 57.3 µM), inactives show at the highest dose activity, negative = inhibition, hits mostly inhibitors; P46063; 240,000 compounds, 0.54% hits; RECQ1 DNA unwinding, red fluorescence kinetic read; AID 2549;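 also: potency is read from the fitted curve at half-maximal effect; plate controls were vehicle for no effect and no enzyme for full effect; nearly all actives have a fitted effect of over 30% in size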
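RECQ1T1 50 nM; forked duplex (20 bp + 30-nt ss tails) 200 nM, ATP 2 mM final; pH 8.0, 2 mM MgCl2, 2.5 ug/ml poly(dI-dC); 15 min compound preincubation; discontinuous kinetic read over 2 h at RT.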
FEN1 inh: human FEN1 inhibition; 390,000 compounds, 0.35% hits; AID 588795; Recombinant FEN1 flap cleavage, fluorescence, 15 min; P39748; Potency, µM (titrated, usually from 114 µM), inactives show at the top dose activity change, negative = inhibition, hits mostly inhibitors; also: potency is read from the fitted curve at half-maximal effect; nearly all actives have a fitted effect of over 65% in size
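Nuclease activity of 10 nM FEN1 was measured after 15 min of room-temperature exposure to titrated compounds, by adding 50 nM flap substrate and reading plates at 0 and 15 min.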
APE1 inh: APE1 (human) endonuclease inhibition | Potency, µM (titrated, usually from 65.8 µM), without a hit: at the highest dose activity change, negative = inhibition, usual class: inhibitors | recombinant APE1, TAMRA/BHQ-2 abasic DNA cleavage fluorescence | 350,000 compounds, 0.35% hits | AID 2517 | P27695;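 also: potency is read from the fitted curve at half-maximal effect; plate controls were vehicle for no effect and reference inhibitor for full effect; nearly all actives have a fitted effect of over 55% in size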
Target sequence (P27695 whole entry, looked up): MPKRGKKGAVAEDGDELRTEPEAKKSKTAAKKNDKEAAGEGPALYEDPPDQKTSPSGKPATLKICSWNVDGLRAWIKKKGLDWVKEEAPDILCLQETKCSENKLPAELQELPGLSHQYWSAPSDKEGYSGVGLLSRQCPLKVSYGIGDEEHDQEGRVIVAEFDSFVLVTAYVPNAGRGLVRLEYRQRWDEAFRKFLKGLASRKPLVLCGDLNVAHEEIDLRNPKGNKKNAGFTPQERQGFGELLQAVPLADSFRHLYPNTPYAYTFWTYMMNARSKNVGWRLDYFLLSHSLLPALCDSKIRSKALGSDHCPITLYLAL
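Quantitative HTS: incision of a TAMRA/BHQ-2 double-stranded substrate bearing a tetrahydrofuran abasic site by 0.75 nM APE1 raises fluorescence. Substrate 50 nM final, added after 15 min compound preincubation at room temperature; progress as third-minus-first kinetic read difference.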
PI5P4Ka inh: inhibitors of human PI5P4K alpha; P48426; PI5P4Kalpha enzyme, ADP-Glo luminescence, 60 min; stronger effect = lower value; max response, %; 330,000 compounds, 1.2% hits; AID 652105; active = max response of -50% or lower; inconclusive = between -30% and -50%; inactive = -30% or higher; also: value at the top dose of about 77 µM
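Compounds were pin-transferred onto PI5P4Kalpha and substrate in HEPES pH 7.4 buffer with EGTA, CHAPS and 5% DMSO. ATP (5 microM final) started the reaction, which ran 60 minutes at room temperature before ADP-Glo detection.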
GCN5L2 inh: inhibitors of human GCN5L2 histone acetyltransferase; Q92830; GCN5L2 HAT assay, ThioGlo1 CoA-SH fluorescence; Potency, µM (highest dose often 58.9 µM), for the others: top-dose activity change, negative = inhibition, hits mostly inhibitors; 390,000 compounds, 0.21% hits; also: potency is read from the fitted curve at half-maximal effect
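qHTS, 1536-well. 20nM enzyme, pH 7.5 HEPES/EDTA/Tween-20 buffer; 15 min compound preinc., RT. Start: 75uM H3(1-25), 70uM AcCoA, 50uM ThioGlo1. Read Ex340/Em540 at t=0 (autofluorescence flag) and t=20 min.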
BLM helicase inh: inhibitors of human Bloom syndrome helicase BLM. P54132. recombinant BLM DNA unwinding, fluorescence dequenching. Potency, µM (series often up to 56.1 µM), inactives show top-dose activity change, negative = inhibition, hits mostly inhibitors. 350,000 compounds, 0.2% hits;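 also: potency is read from the fitted curve at half-maximal effect; plate controls were vehicle for no effect and no enzyme for full effect; nearly all actives have a fitted effect of over 35% in size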
RECQ1 inh conf: confirmation of human RECQ1 helicase inhibitors. AID 2708. shares compounds with RECQ1 inh-1. Potency, µM (highest dose often 229 µM), for inactives: top-dose activity change, negative = inhibition, hits mostly inhibitors. 610 compounds, 28% hits. RECQ1 helicase DNA unwinding, fluorescence; also: potency is read from the fitted curve at half-maximal effect; nearly all actives have a fitted effect of over 45% in size
RECQ1 ADP FP: displaces ADP in a fluorescence polarization counter-screen for RECQ1 hits; ADP fluorescence polarization displacement counterscreen; 530 compounds, 27% hits; shares compounds with RECQ1 inh-1; Potency, µM (titrated, usually from 228 µM), for the others: at the top dose activity change, negative = inhibition, most hits filed as inhibitors; also: potency is read from the fitted curve at half-maximal effect; nearly all actives have a fitted effect of over 45% in size
RECQ1 inh-2: confirmation of human RECQ1 helicase inhibitors; Potency, µM (doses to about 119 µM), inactives show at the top dose activity, negative = inhibition, most hits filed as inhibitors; AID 504841; shares compounds with RECQ1 inh-1; 1,100 compounds, 15% hits; recombinant RECQ1 DNA unwinding, red fluorescence; also: potency is read from the fitted curve at half-maximal effect; nearly all actives have a fitted effect of over 50% in size
An asterisk follows results filed as active; i = inactive; ? = inconclusive; · = not tested or not shown; [ ] = remark or other dose. Most compounds without a hit are left out; they make up all but 1.5% or so of the library. Unless noted, calls follow the shape of the dose curve; as a rule, active = well fitted curve in the direction sought with a large enough effect; inconclusive = small, poorly fitted or top-dose-only effect, or another doubt; inactive = no such curve, though single readings can be large; an effect the other way counts as inactive or inconclusive. Unless noted, % is scaled to controls: 0 for no effect and ±100 for the full control effect.

SMILES | RECQ1 inh-1 | FEN1 inh | APE1 inh | PI5P4Ka inh | GCN5L2 inh | BLM helicase inh | RECQ1 inh-2 | others
COc1ccc(C2=CC3=C(Br)C(=O)C(C)(OC(=O)c4ccc(Cl)nc4)C(=O)C3=CO2)cc1 (stereo not drawn) | 6% | ? | ? | ? | -4% | 4% | ·
CC(C)CC1=C/C(=C/c2ccc(-c3ccccc3)o2)C(=O)O1 | 25µM* | ? | ? | -68* | ? | -25% | · | RECQ1 inh conf=?
O=C(O)c1ccc(Nc2ncnc3scc(-c4ccccc4)c23)cc1 | -8% | -9% | 15% | 4 | -3% | 4% | ·
CC(C)(C)c1ccc(Cc2n[nH]c(=S)[nH]c2=O)cc1 | · | 2% | -4% | ? | -16% | 1% | ·
CC(/C=C/C(=O)NO)=C\[C@@H](C)C(=O)c1ccc(N(C)C)cc1 | 11% | · | 3% | · | -17% | 1% | ·
CCOC(=O)c1c(-c2ccc(C)o2)csc1NC(=O)CSc1nncs1 | 1.8µM* | -5% | ? | · | ? | 2% | · | RECQ1 inh conf=15%[114 µM];RECQ1 ADP FP=187%[91.9 µM]
Cc1ccnc2cc(Cl)cc(Cl)c12 | · | 13% | · | · | · | · | ·
Oc1cc2c(c(Cl)c1O)CCNC[C@H]2c1ccccc1 | ? | · | 10% | · | · | -7% | ·
O=C(c1cc(-c2ccco2)on1)N1CCCc2ccccc21 | 40µM* | -9% | 12% | · | -10% | -22% | ?
COc1ccc(-n2c(=O)c(-c3cccc(Cl)c3)nc3cncnc32)cc1 | ? | · | 16% | · | -5% | 2% | -3%
CCC(C)Nc1nc(N)c([N+](=O)[O-])c(N2CCCCCC2)n1 (stereo not drawn) | · | ? | 16% | -9 | 1% | -4% | ·
C=CCn1c(SCC(=O)c2ccc(O)c(O)c2)nnc1-c1cccc(C)c1 | · | -4% | -6% | -1 | -11% | · | ·
CN(C)c1ccc(/C=C/c2ccnc3ccccc23)cc1Cl | · | -19% | · | · | · | · | ·
O=C(Nn1c(Cc2ccccc2)nc2ccccc2c1=O)c1c(O)c2cccc3c2n(c1=O)CCC3 | i | -10% | 1% | 10 | 25% | -3% | · | RECQ1 inh conf=?;RECQ1 ADP FP=?
CC(C)C[C@H](NC(=O)[C@H](CO)NC(=O)CNC(=O)[C@H](CCCCN)NC(=O)[C@H](CCCN=C(N)N)NC(=O)[C@H](C)NC(=O)[C@H](Cc1ccccc1)NC(=O)[C@@H](N)CCCN=C(N)N)C(=O)N[C@@H](CCCN=C(N)N)C(=O)N[C@@H](CCC(N)=O)C(=O)N[C@@H](CCCCN)C(=O)N[C@@H](CC(N)=O)C(=O)N[C@H](C(=O)O)C(C)C | -5% | · | 2% | · | 3% | 27% | ·
CCNc1ccc(Br)cc(C(=O)/C=C/c2ccc(Cl)cc2)c1=O | 32µM* | -4% | 2% | ? | -9% | -20% | -29%
COc1cccc(-c2cc(C(=O)N3CCN(C(=O)c4ccco4)CC3)on2)c1 | · | 12% | 53% | -15 | 2% | 2% | ·
COc1ccccc1NCCC(=O)O | i | -12% | 4% | 1 | -8% | 0% | ·
CCCN1CNc2c(c(=O)[nH]c(=S)n2CCc2c(OC)cccc2OC)C1 | · | -2% | · | · | · | · | ·
Cc1ccc(-n2c(=O)c(C#N)cc3c(=O)n4ccccc4nc32)cc1 | 35µM* | 2% | ? | -4 | 30% | -3% | 1%
Nc1ccc2cccnc2c1 | · | -22% | · | · | · | · | ·
CCOC(=O)C1(CC2CC2)CCN(Cc2cn[nH]c2-c2ccccc2)CC1 | -6% | 1% | 2% | -1 | -1% | -2% | ·
